Screening data deposited in PubChem BioAssay by National Center for Advancing Translational Sciences (NCATS).
Hits are enriched below; roughly 2.4% of the tested compounds scored in any of these assays.
D2 antagonist = antagonists of human D2 dopamine receptor | 340,000 tested, 2% active | HEK293 TREx D2 cells, calcium flux, dopamine EC80 | inhibition, % at 10 µM | P14416; in the data active = inhibition above about 30%; inactive = below that, where a call was filed; also: 0% is about no effect
Target sequence (P14416 whole entry, looked up): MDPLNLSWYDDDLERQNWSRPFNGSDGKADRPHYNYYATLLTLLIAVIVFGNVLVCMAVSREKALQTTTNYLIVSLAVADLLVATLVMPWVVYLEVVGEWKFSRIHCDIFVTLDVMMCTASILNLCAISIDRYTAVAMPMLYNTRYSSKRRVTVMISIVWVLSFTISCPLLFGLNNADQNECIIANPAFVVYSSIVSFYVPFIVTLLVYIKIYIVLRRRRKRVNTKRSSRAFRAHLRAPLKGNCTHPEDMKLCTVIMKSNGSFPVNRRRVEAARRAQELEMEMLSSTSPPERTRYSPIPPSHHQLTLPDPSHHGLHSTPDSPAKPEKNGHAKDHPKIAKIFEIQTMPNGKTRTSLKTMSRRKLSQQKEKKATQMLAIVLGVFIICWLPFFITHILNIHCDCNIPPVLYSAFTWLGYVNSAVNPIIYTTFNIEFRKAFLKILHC
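Antagonism is scored as inhibition of an EC80 dopamine-evoked calcium signal in a force-coupled, tetracycline-inducible HEK293 T-REx D2 line, with compound present 180 s before agonist.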
D2 PAM-1 = human D2 receptor positive allosteric modulation; P14416; DiscoveRx D2 beta-arrestin cells, luminescence, 90 min; 100% = 57 uM dopamine signal; potentiation, % (concentration not given with the values); 360,000 tested, 0.23% active; AID 624464; in the data active = potentiation above about 50%; inconclusive = mostly about 30% to 49%
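PathHunter D2 cells, attached overnight at 37 deg C, received compound in DMSO plus dopamine at EC20 (50 nM final) for 90 min at 37 deg C. Beta-arrestin recruitment was read as luminescence after 1 h with detection reagent at ambient temperature.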
D2 PAM-2 = positively modulates the human D2 dopamine receptor allosterically. potentiation, % at 10 µM. P14416. 340,000 tested, 0.34% active. HEK293 T-REx D2, calcium flux, EC20 dopamine potentiation;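 active = potentiation over 3 SD above the plate norm, cut at about 30% in these data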; also: 0% is about no effect
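Potentiation of an EC20 dopamine calcium response measured kinetically over 180 s, after a preceding 180 s compound-only read flagging agonists. Cells: inducible Hek293 Trex D2 line, 4000/well, cultured overnight at 30 C before dye loading.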
D2 ag-1 = agonists of human D2 dopamine receptor (beta-arrestin). P14416. DiscoveRx PathHunter D2 beta-arrestin, luminescence, 90 min; 100% = 57 uM dopamine signal. activation, % (test concentration not listed). 360,000 tested, 0.084% active. AID 624465; in the data active = activation above about 40%; inconclusive = between about 15% and that limit
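DiscoveRx PathHunter D2 beta-arrestin cells (2,100/well) attached overnight, then compound-stimulated 90 min at 37 C in HBSS/10 mM HEPES/0.1% Tween-20 buffer; beta-galactosidase complementation read by luminescence after 1 h at ambient temperature. Dopamine 57 uM final (EC100) as control.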
D2 ag-2 = agonists of human D2 dopamine receptor; AID 485358; 340,000 tested, 0.53% active; HEK293 T-REx D2 cells, calcium flux agonist mode; activation, % at 2 µM; P14416;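 active = activation over 3 SD above normal in the single-dose calcium agonist read, cut at about 30% in these data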; also: 0% is about no effect
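Calcium-flux readout, 1 cycle/sec over 180 s following compound pin transfer, in inducible HEK293 Trex D2 cells (force-coupled); dopamine controls included. Positive calcium responses during this window marked compounds as potential agonists.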
Starred values were filed as active, the others as inactive; ? = inconclusive; . = no result shown.

SMILES | D2 antagonist | D2 PAM-1 | D2 PAM-2 | D2 ag-1 | D2 ag-2
COc1ccc2oc(-c3ccc(C)c(NC(=O)c4ccc5c(c4)OCCO5)c3)nc2c1 | . | . | 1 | . | 0
COc1ccccc1NS(=O)(=O)c1ccc(C(=O)NCC(c2ccco2)N(C)C)cc1 (stereo unspecified) | -12 | -3 | -12 | -1 | 1
CCC(C)NC(=O)c1cc2n(n1)CCCN(Cc1ccc(C)cc1)C2=O (stereo unspecified) | . | . | 2 | . | 1
O=C(NCCCc1ccccc1)c1ccc(F)cc1 | -10 | -7 | 4 | 0 | 0
O=C(NCc1ccccc1Cl)C(=O)NCC(c1ccc2c(c1)OCO2)N1CCOCC1 (stereo unspecified) | . | . | -7 | . | 1
COc1ccc(S(=O)(=O)N(CC(=O)Nc2ccc(F)c(Cl)c2)c2ccc(C)cc2)cc1OC | . | . | 10 | . | 0
Cc1cc(O)c(C(C)C)cc1NC(=O)Nc1ccc([N+](=O)[O-])cc1 | . | -18 | . | -3 | .
COc1cccc(CNC(=O)c2ccc(-c3nc(COc4ccccc4)c(C)o3)cc2)c1 | . | . | 6 | . | 2
COc1cc(CCCN[C@H](CN)Cc2ccccc2)cc(OC)c1OC | -2 | -23 | 14 | -4 | -2
Cn1nnnc1SCC(=O)N1CCc2ccccc21 | 3 | -7 | -1 | -1 | 0
CCOC(=O)CSc1nnc(NC(=O)c2cc([N+](=O)[O-])cc([N+](=O)[O-])c2)s1 | 2 | 63* | -1 | 9 | 0
CSc1cccc(NC(=S)NCCCN2CCN(c3ccc(F)cc3)CC2)c1 | 43* | -13 | -21 | -2 | 1
O=C1N/C(=N\S(=O)(=O)c2ccccc2)S/C1=C\c1cc([N+](=O)[O-])ccc1O | -19 | -25 | -4 | -13 | 33*
CCCCCc1cc(=O)oc2c(C(CCN3CCN(c4ccccc4)CC3)c3ccc4c(c3)OCO4)c(OC)cc(OC)c12 (stereo unspecified) | 50* | 2 | -9 | 14 | 17
COc1ccc(NC(=O)c2ccc(NC(=O)CN3CCN(c4ccc(O)cc4)CC3)cc2)cc1 | . | 23 | . | 124* | .
COc1ccc(/C=C/c2onc(C)c2S(=O)(=O)N2CCC(C(=O)N3CCCCCC3)CC2)cc1 | -8 | -20 | 34* | -4 | 0
CC1CN(C(=O)N2CCC(C(=O)N3CCN(c4ccccc4)CC3)CC2)c2cc(Cl)ccc2O1 (stereo unspecified) | . | . | 3 | . | 0
Cc1ccc(NC(=O)CN2C(=O)CSc3ccc(S(=O)(=O)N(C)C)cc32)c(C)c1 | . | . | -1 | . | 0
COc1ccccc1N1CCN(Cc2nc(N)nc(Nc3ccc(C)cc3)n2)CC1 | 89* | -42 | -38 | 1 | 26
CCc1ccccc1N1CC(c2nc3ccccc3n2CCC2CCCCC2)CC1=O (stereo unspecified) | . | . | -2 | . | 1
Cc1cc(Br)ccc1NC(=O)C1(S(=O)(=O)c2ccc(Cl)cc2)CC1 | . | . | . | . | 0
COc1ccccc1-c1cc2nc(C)c(CCC(=O)NCc3cccc(Cl)c3)c(C)n2n1 | . | . | 6 | . | -1
CN(C(=O)CCl)C1CCCc2ccccc21 (stereo unspecified) | -12 | -15 | 34* | -4 | 0
COc1ccc(CCNc2nc(SCc3ccccc3Cl)nc3ccccc23)cc1OC | . | . | 13 | . | 0
COc1ccc(NC(=O)c2nc3nc(C)cc(C(F)F)n3n2)cc1OC | 8 | -7 | 5 | 2 | 0
SMILES | D2 antagonist | D2 PAM-1 | D2 PAM-2 | D2 ag-1 | D2 ag-2
N#C/C(=C\c1ccc(-c2ccccc2[N+](=O)[O-])o1)C(=O)Nc1nc(-c2cccs2)cs1 | 32* | -38 | 16 | -9 | 0
Cc1ccc(C2=CC(=O)C[C@H](c3ccc(F)cc3)C2)cc1 | 8 | -7 | 16 | -7 | 0
CCC(Cc1ccccc1)NC(=O)c1csc2c1CCCCC2 (stereo unspecified) | . | . | 9 | . | 0
Cn1nc(-c2ccccc2F)c2cc(C(=O)N3CCN(c4ccccc4F)CC3)sc21 | . | . | 23 | . | 0
C/C(CCc1ccc2c(c1)OCO2)=N\N=C1\NC(=O)CC(C(=O)Nc2ccccc2F)S1 (stereo unspecified) | 40* | -5 | 15 | -1 | 0
Cc1ccc(/C=N/NC(=O)CNC(=O)c2cccc([N+](=O)[O-])c2C)o1 | 2 | -5 | 38* | -6 | 1
Cc1cccc(C)c1OCC(=O)N/N=C/c1cc2c(cc1[N+](=O)[O-])OCO2 | 30* | 1 | -8 | 0 | -3
Cc1cccc(CSc2nc3ccccc3c(=O)n2C)c1 | 35* | -1 | -9 | -3 | 0
Cc1nn(C)c(Sc2ccccc2N)c1[N+](=O)[O-] | -9 | 1 | 1 | 45* | 0
COc1ccc(OC)c(CCNC(=O)Cn2ncc3c([nH]c4ccccc43)c2=O)c1 | . | . | 4 | . | -1
CC(C)c1nnc(NC(=O)C2CCCN2C(=O)Nc2ccccc2F)s1 (stereo unspecified) | 38* | -6 | -6 | -2 | 0
COc1cccc(NC(=O)CCc2nnc3n(Cc4ccccc4Cl)c(=O)c4ccccc4n23)c1 | . | . | 3 | . | 0
CC(C)c1ccc(NC(=O)C2CCN(S(=O)(=O)c3cccc4nsnc34)CC2)cc1 | . | . | . | . | 0
CCN(CC)c1ccc2cc(S(=O)(=O)c3ccc(Cl)cc3)c(=O)oc2c1 | -76 | -1 | 5 | -3 | 68*
O=C(O)c1ccc(N/N=C/C2=C(N3CCOCC3)C(=C\c3ccccc3)/CC2)cc1 | 10 | 51* | -5 | 11 | 11
CCOc1ccc(S(=O)(=O)NC2=NCCCCC2)cc1 | -7 | 1 | 71* | -2 | 0
O=C(COC(=O)CC1CC2CCC1C2)Nc1cc([N+](=O)[O-])ccc1F (stereo unspecified) | -14 | 1 | 32* | 2 | 0
COc1ccc(Cl)cc1NS(=O)(=O)c1cccc(C(=O)NCC(c2ccco2)N(C)C)c1 (stereo unspecified) | 60* | -43 | -19 | -3 | 0
Cc1cccc(NC(=O)CN(C)CC(=O)NC(c2ccccc2)c2ccccc2)c1C | 33* | -16 | -5 | 0 | -1
COc1cccc(C(=O)NCCCNC(=O)c2cccnc2)c1 | 39* | -1 | -25 | -4 | -1
CC(C)(C)C(=O)COC(=O)CCc1nc2ccccc2[nH]c1=O | 31* | 1 | 11 | 3 | 1
CC(C)(Oc1ccc(Cl)cc1)C(=O)NC1CCN(Cc2ccccc2)CC1 | 72* | -7 | -27 | 0 | -2
C=C(C)Cn1c2ccc(NC(=S)NCc3ccccc3F)cc2c(=O)n1C | . | -6 | . | 103* | .
CC(C)CCNC(=O)C1CCN(c2nnc(-n3cccc3)s2)CC1 | -7 | -3 | 8 | -3 | 1
O=[N+]([O-])c1cc([N+](=O)[O-])c2n[nH]c(-c3ccccc3)c2c1 | 0 | 8 | 2 | 5 | 0
SMILES | D2 antagonist | D2 PAM-1 | D2 PAM-2 | D2 ag-1 | D2 ag-2
COc1ccc(C(=O)O/N=C(\N)c2ccc(Cl)cc2)cc1 | -18 | 0 | 1 | ? | 0
CCc1ccccc1N(C)S(=O)(=O)c1ccc2c(c1)C(C)(C)C(=O)N2C | . | . | -3 | . | -1
Cc1nn(C)c(C)c1CCC(=O)N1CCCC(Nc2ccc(C(C)C)cc2)C1 (stereo unspecified) | -24 | -7 | 36* | -1 | 0
Cc1ccc(C)c(C(=O)O/N=C(\N)c2ccc(Br)cc2)c1 | 0 | 57* | 12 | 12 | -1
Fc1cccc(Cl)c1Cn1c(-c2cccs2)nc2ccccc21 | . | . | -4 | . | 1
CCSc1nnc2c(n1)OC(c1ccc(C)s1)Nc1ccccc1-2 (stereo unspecified) | . | . | -4 | . | 0
COc1cccc(C(=O)O/N=C(\N)c2ccncc2)c1 | 12 | 59* | -3 | 9 | 0
